The values below come from PubChem BioAssay AID463190 (Sanford-Burnham Center for Chemical Genomics, 2010).

The inhibition is the change of the read-out against control, counted positive when it falls.

Among all 330,000 compounds or so, about 7,300 (2.2%) were called active. Shown is part of a subset that was picked to be rich in actives. Values without a mark were called inactive.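 How the source made its calls: active means inhibition of at least 40%; inactive means the rest.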

The assay in a line: growth inhibition of tim10-1 ts yeast – luminescence, uHTS, primary screen (AID 463190).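 Further: mutant grown at 25 °C; 0% = DMSO wells with yeast and 100% = wells holding no yeast.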 Particulars: S. cerevisiae tim10-1 ts strain growth, BacTiter-Glo, 24 h; at 20 µM; stronger effect = higher value.
Consider `COc1ccccc1-c1cnn2c(N3CCOCC3)cc(C)nc12`, for which the inhibition was 4.69%. With `COC(=O)CN1C(=O)[C@H]2[C@@H](/C=C/c3ccccc3)N3C(=O)CN(Cc4ccccc4)C(=O)[C@@]3(Cc3ccccc3)[C@H]2C1=O` the figure was 8.2%; with `CCCN(c1ccc(C)cc1)c1nc(=O)c2cccnc2s1`, 15.2%; with `O=[N+]([O-])c1ccc(N/N=C/c2ccccc2)cc1`, 40.7% (active). Under `CC(C)(C)NC(=O)NC(=O)COC(=O)C1c2ccccc2Oc2ccccc21` stands 23.3%; under `CN(NC(=O)c1ccccc1F)c1nc(C(F)(F)F)nc2ccccc12`, 6.21%; under `Cc1ccc(OC(=O)CCC(=O)Nc2ccc(Br)cc2)cc1`, 0.584%. Under `CCOc1ccc(NC(=O)[C@H](C)NC(=O)C2CC(=O)N(c3ccc(OC)cc3)C2)cc1` (stereo not given in full) stands -6.36%; under `COc1ccc(C(=O)Nc2ccc(-n3nncc3C(C)(C)C)cc2)cc1`, 44% (active); under `Cc1ccc2[nH]c(C)c(CCNC(=O)NC3CCCCC3)c2c1`, 11.4%.

`N#Cc1ccccc1Sc1ccccc1C(=O)OCC(=O)NC1CCCCC1`: the inhibition was 1.29%.

Consider `CC(C)NC(=O)C(=O)NCCN1CCN(S(=O)(=O)c2ccc(Cl)cc2)CC1`, for which the inhibition was 2.58%.

On to `O=S(=O)(c1ccc(Cl)cc1)c1nc(-c2ccco2)oc1N1CCCCC1`, for which the inhibition is 26.4%. Under `Oc1c(Cl)cc(Cl)c(Cl)c1Cc1c(O)c(Cl)cc(Cl)c1Cl` stands 91% (active); under `COCC(=O)Nc1c(I)c(C(=O)NCC(O)CO)c(I)c(C(=O)N(C)CC(O)CO)c1I` (stereo not given), 6%. Under `O=C(CSC(=S)N1CCOCC1)c1ccccc1` stands 5.05%; under `C=CCn1c(COc2ccc(F)cc2)nnc1SCC(=O)Nc1cccc(S(N)(=O)=O)c1`, -3.82%; under `COc1ccc(NC(=O)CN(C)C(=O)c2n[nH]c3ccccc23)cc1`, 9.05%. In the case of `NS(=O)(=O)c1ccc(N=Nc2c(O)[nH]c3ccc(Br)cc23)cc1`, the inhibition is -13%. Turning to `CCOC(=O)N1CCC(NC(=O)C(NS(=O)(=O)c2ccc3c(c2)CCN3C(=O)CC)C(C)C)CC1` (stereo not given), the inhibition was -1.74%.

Consider `Nc1c(C(=O)O)cnn1-c1ccccc1`, for which the inhibition is 2.2%. For `COc1ccc(C(=O)N2CC3(C)CC2CC(C)(C)C3)cc1OC` (stereo not given), the inhibition is 19.6%. With `Cc1ccc(CNC(=O)Cc2cn(C)c3ccccc23)cc1` the figure was 27.3%; with `Cc1ccc(C)c(N2CCN(S(=O)(=O)c3ccc4c(c3)oc(=O)n4C)CC2)c1`, 27.4%; with `COc1cc(NS(=O)(=O)c2ccc3ccccc3c2)c2ncccc2c1`, 40.5% (active).

In the case of `CC1=C(C(N)=O)C(c2ccc3c(c2)OCO3)n2nc(-c3cccc(C)c3)nc2N1` (stereo not given), the inhibition was 0.453%. Consider `CCOC(=O)C(=Cc1ccccc1OC)C(=O)OCC`, for which the inhibition is 49.6% (active). Under `CCOC(=O)c1cnc(SCc2nc(N)nc(Nc3ccc(OC)cc3)n2)nc1N` stands 17.6%; under `O=C(N/N=C/c1cccc(Br)c1)c1ccc(N2CCCC2=O)cc1`, -37.8%; under `OCCCNC(c1ccccc1)c1ccc(O)cc1` (stereo not given), -5.16%. Under `O=C(CN1CCN(c2ccc(F)cc2)CC1)Nc1cccc(C(F)(F)F)c1` stands 41.1% (active); under `O=C(/C=C/c1ccccc1)N/C(=C/c1ccccc1)C(=O)Nc1ccccc1O`, 32.3%; under `CC(=O)N1CCCc2cc(S(=O)(=O)N3CCCC(C(=O)N4CCN(c5cccc(Cl)c5)CC4)C3)ccc21` (stereo not given), 10.1%. With `COc1cccc(CNc2nc(C(F)(F)F)nc3ccccc23)c1` the figure was 39.2%. Regarding `O=C(CSc1ncn[nH]1)N/N=C/c1ccc(F)cc1`, the inhibition is -11.2%. With `CCC1=[N+]([O-])C(C)(/C(C)=N\O)N(O)C1(C)C` (stereo not given) the figure was 9.85%. With `Cn1cccc1/C=N/NC(=O)CNc1cccc2ccccc12`, the inhibition was 13.6%. With `FC(F)(F)c1cccc(NC(=S)Nc2cccc(Cl)c2)c1` the figure was 48.1% (active). For the compound `CCOc1ccc(OCc2cccc(C(=O)N(CC)CC)c2)cc1`, the inhibition is 21.6%.

Turning to `CCOc1cc(-c2conc2N)cc(OCC)c1OCC`, the inhibition was 41.9% (active). For `COc1ccc(N2CCN(C(=O)CCNC(=O)c3ccc(Br)cc3)CC2)cc1`, the inhibition is 12.6%. For the compound `Cc1cc(C)cc(C(=O)NC(=S)Nc2ccc3[nH]c(=O)[nH]c3c2)c1`, the inhibition is 12.4%. Under `CNC(=O)N1c2ccccc2C=Cc2ccccc21` stands -1.34%. On to `Cc1[nH]c2ccccc2c1C(=O)COC(=O)c1c(-c2ccccc2)noc1C`, for which the inhibition is 52.3% (active). Under `CCOC(=O)C1Nc2ccc(C(F)(F)F)cc2C2C=CCC12` (stereo not given) stands 26.6%; under `CC(=O)Nc1ccc(Sc2ccccc2C(=O)N2CCCC2)cn1`, 7.35%.

Regarding `COC(=O)c1ccc(COc2ccc(/C=C/C(=O)c3ccc(OC)c(CSCC(=O)O)c3)cc2OC)cc1`, the inhibition is 29.5%. Regarding `CCOc1ccc(C2=CC(c3ccccc3)n3ncnc3N2)cc1` (stereo not given), the inhibition was 25.5%. `COc1ccc(Oc2cn[nH]c2-c2ccc(OC)cc2O)cc1`: the inhibition was 50.1% (active). With `CCOC(=O)CSc1nc2c(c(=O)n(C)c(=O)n2C)n1Cc1ccccc1F`, the inhibition was 10.3%. Under `C/C(=N\NC(=O)CNc1cccc2ccccc12)c1ccc(Br)s1` stands 41.9% (active); under `COc1ccc(C(=O)OCC(=O)c2cc(C)n(CC3CCCO3)c2C)cc1[N+](=O)[O-]` (stereo not given), 44.5% (active). In the case of `Cc1cccc(NC(=S)NC23CN4CN(CN(C4)C2)C3)c1`, the inhibition is 10%.

On to `C/C(=N\NC(=O)c1cc2c(s1)CCC(C)C2)c1cccnc1` (stereo not given), for which the inhibition was 39.6%. Regarding `CC(=O)NC(Cc1ccccc1)C(=O)NC1CCN(c2ncccc2[N+](=O)[O-])CC1` (stereo not given), the inhibition was 10.4%. Under `Cc1cccc(NC(=O)C2CCCN(C(=O)Nc3ccc(F)cc3)C2)c1C` (stereo not given) stands -25.6%; under `COc1ccc(CNC(=O)COC(=O)/C=C/c2ccc(S(=O)(=O)N3CCOCC3)cc2)cc1`, 20%; under `O=C(COC(=O)c1ccccc1Br)Nc1nnc(-c2ccccc2)o1`, 0.631%.

Consider `O=C(Cc1c(F)cccc1Cl)Nc1ncc([N+](=O)[O-])s1`, for which the inhibition is 32.8%. With `Cc1ccc(S(=O)(=O)N2CCN=C2SCc2c(F)cccc2Cl)cc1` the figure was -8.21%. `CCCCCCC(=O)N(O)C1CC(=O)N(c2ccccc2)C1=O` (stereo not given): the inhibition was 33.7%. Under `COC(C/C=C/C(=O)[C@@H](C)OCc1ccccc1)OC` stands 54.5% (active).

In the case of `O=C(Nc1ccc(Br)cn1)c1ccc([N+](=O)[O-])o1`, the inhibition was 66.6% (active). Under `CC(=O)c1cccc(NC(=O)C2COc3ccccc3O2)c1` (stereo not given) stands 6.4%; under `CN(C)CCN(C(=O)CN1C(=O)c2ccccc2C1=O)c1nc2cc3c(cc2s1)OCCO3`, -13.3%. On to `CC(=O)N1CCN(CC(=O)Nc2ccc(SC(F)F)cc2)CC1`, for which the inhibition was -0.192%. Under `O=C(CCc1ccccc1)NNC(=O)COc1ccc(Cl)cc1` stands 0.762%; under `CC(=O)Cc1nsc(NC(=O)c2csc3c2CCCC3)n1`, 41.9% (active).

Consider `COc1ccc(-n2cnc3cc(NCc4ccco4)ccc32)cc1`, for which the inhibition was 22%.

Regarding `O=C1CC(c2cccc(Cl)c2)CC(O)=C1C=Nc1ccccc1` (stereo not given), the inhibition is 21.6%. With `Cc1ccccc1-c1ccc(Nc2ccc(C(=O)N3CCOCC3)cc2)nn1` the figure was 3.37%; with `COc1ccc(-c2c(C#Cc3ccccc3)c3ccccc3n2C)cc1`, 14.3%; with `COc1cc(/C=C2/C(=O)ON=C2C)ccc1OCc1ccccc1F`, 49% (active).

In the case of `COc1ccc(OC)c(C2C3=C(N=c4s/c(=C\c5cccc(O)c5)c(=O)n42)c2ccccc2CC3)c1` (stereo not given), the inhibition is 22%. As for `c1ccc(-c2cn3c(n2)CCc2ccc4cccnc4c2-3)cc1`, the inhibition is 42% (active).

For the compound `O=C(O)c1cc([N+](=O)[O-])c(Nc2cccc3ccccc23)c([N+](=O)[O-])c1`, the inhibition was 7.28%.

As to `CC(C)(C)NC(=O)NC(=O)COC(=O)C1(C)CC1(Cl)Cl` (stereo not given), the inhibition is 21.3%. For `O=C(O)c1cccnc1NC1CCCC1`, the inhibition is -10.6%.

With `CCc1nn(CCCC(=O)Nc2ccc(C)c(C)c2)c(=O)c2cc3occc3n12`, the inhibition is 33.6%.

For the compound `O=C(NC(=S)NC1CCCCC1)c1ccc(Cl)cc1`, the inhibition was 34.7%.

`CCOc1ccc(S(=O)(=O)Nc2nc3cc(OC)ccc3s2)cc1`: the inhibition was -15.2%. With `Cc1ccc(NC(=O)Cc2nc(COC(=O)C(C)NS(=O)(=O)c3ccc(C)cc3)cs2)cc1` (stereo not given) the figure was 15.7%; with `CCO[C@H]1OC(C(=O)O)=C[C@@H](C2CCCCC2)[C@@H]1CCCO`, -21.3%; with `COc1ccc(-c2cn[nH]c2-c2ccc(OC)cc2)cc1`, 38.8%. In the case of `O=C(Cn1cnc2c(OCc3ccccc3)ncnc21)NCc1nc2ccccc2[nH]1`, the inhibition was -4.29%.

With `Cc1cc(N)n2nc(-c3ccc(C(C)(C)C)cc3)cc2n1`, the inhibition is 57% (active). `CCOc1ccccc1Nc1nnc(SCC(=O)Nc2cc(C)on2)s1`: the inhibition is 14.3%. With `Cc1onc(-c2ccccc2)c1C(=O)NNC(=S)NC(=O)c1ccc(F)cc1` the figure was 29.6%. Under `CC(C)N(C(=O)Cn1cc(S(=O)(=O)CC(=O)N2CCOCC2)c2ccccc21)C(C)C` stands -3.3%; under `Cc1nc(-c2ccccc2)cn2c1nc1ccccc12`, 40.7% (active); under `CC(C)(Oc1ccc(C2CC2(Cl)Cl)cc1)C(=O)O` (stereo not given), 9.95%. Under `Cc1cccc(NC(=S)Nc2ccc(Cl)c(Cl)c2)c1` stands 49.9% (active); under `CC(C)c1nc(SCC(=O)Nc2cccc(C(=O)O)c2)c2c3c(sc2n1)CCCC3`, 10.1%; under `CCOc1ccc2ccccc2c1/C=N/NC(=O)c1c(C)cc(C)[nH]c1=O`, 2.15%. As to `Cc1cc2ccccn2c1C(=O)c1cccc(F)c1`, the inhibition was -8.04%.
